Data: PubChem BioAssay AID1259415 (National Center for Advancing Translational Sciences (NCATS), 2018)
Screen size: about 410,000 compounds; about 18,000 (4.4%) were called active. About 7% were inconclusive and are not listed. No stated cut-off is given here; in the data, active means activity change below about -60%; inconclusive means no clear call, values can overlap the other calls; inactive means above about -39%. For the sample, actives were picked, then their nearest neighbours and some compounds at random.
On the % scale 0 is the no-effect control and ±100 the full control effect.

Assay: qHTS Assay for inhibitors of the human cytomegalovirus (HCMV)
Details: HFF cells, HCMV-luciferase reporter, 72 h; at 57.5 µM; stronger effect = lower value
How it was run: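 Compounds were evaluated in HFFs infected with an HCMV luciferase reporter virus (MOI 1 PFU/cell). Luciferase in lysates collected 72 h post infection served as the replication measure.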
In the case of `Fc1cccc(-c2nc3c(N4CCOCC4)nccc3[nH]2)c1`, the activity change, negative = inhibition is reported as 6.37% (inactive).
With `CC(NC(=O)Nc1cccc([N+](=O)[O-])c1)c1ccc2c(c1)OCO2` (stereo not drawn) the activity change, negative = inhibition was -64.3% (active).
With `COc1ccc(CCC(=O)NCCc2csc(-c3ccc(Cl)cc3)n2)cc1` the activity change, negative = inhibition was 7.81% (inactive).
With `O=C(COC(=O)Cc1c[nH]c2ccccc12)NCCc1ccccc1` the activity change, negative = inhibition was 10.5% (inactive).
With `CCN(CC)CCCNC(=O)c1ccc2c(=O)n(Cc3ccc4c(c3)OCO4)c(=S)[nH]c2c1` the activity change, negative = inhibition was 69.4% (inactive).
With `COc1ccc(-c2cn3nc(N4CCCC(C(=O)NCCCOC(C)C)C4)sc3n2)cc1` (stereo not drawn) the activity change, negative = inhibition was 0% (inactive).
With `COCCn1c(C)cc(C2=NNC(=Nc3ccc(F)cc3)SC2)c1C` the activity change, negative = inhibition was -107% (active).
In the case of `COc1ccccc1Nc1ncc(C(C)=O)c(C)n1`, the activity change, negative = inhibition is reported as 16.2% (inactive).
In the case of `O=S(=O)(NCCc1nnc2ccc(SCc3ccc(Cl)cc3Cl)nn12)c1ccccc1`, the activity change, negative = inhibition is reported as 5.81% (inactive).
In the case of `CCN1CCN(c2ncnc3c2cnn3-c2ccc(C)c(C)c2)CC1`, the activity change, negative = inhibition is reported as -1.25% (inactive).
With `Cc1cc(C)cc(OC(C)C(=O)Nc2nc3c(s2)CCCC3)c1` (stereo not drawn) the activity change, negative = inhibition was -26.6% (inactive).
In the case of `Cc1cccc(N2CCN(C(=O)c3ccc4c(c3)CCN4S(=O)(=O)c3ccccc3)CC2)c1C`, the activity change, negative = inhibition is reported as -25.8% (inactive).
For `CCOC(=O)c1ccc(-c2ccc(/C=C(\C#N)C(=O)Nc3ccc(OCC)cc3)o2)cc1`, the activity change, negative = inhibition was 4.93% (inactive).
For `COc1cc(OC)cc(C(=O)Nc2nnc(SCC(=O)NCC3CCCO3)s2)c1` (stereo not drawn), the activity change, negative = inhibition was -2.96% (inactive).
For `Cc1ccoc1C(=O)Nc1cccc(Oc2ccccc2)c1`, the activity change, negative = inhibition was 16.8% (inactive).
With `CCC(=O)c1cc(F)ccc1OCC(=O)Nc1ccc2c(c1)OCCO2` the activity change, negative = inhibition was -17.8% (inactive).
For `CN1CCN(CCCNC(=O)c2ccc(/C=C3\Oc4ccccc4N(Cc4ccc(Cl)cc4)C3=O)cc2)CC1`, the activity change, negative = inhibition was -110% (active).
In the case of `Cc1cccc2nc(-c3ccc(Cl)s3)c(Nc3ccc4c(c3)OCCO4)n12`, the activity change, negative = inhibition is reported as 19.5% (inactive).
In the case of `CCSc1ccccc1C(=O)NCc1ccc(OC)cc1`, the activity change, negative = inhibition is reported as -19.4% (inactive).
In the case of `O=S(=O)([N-]c1nc2ccccc2nc1-[n+]1ccc(Cc2ccccc2)cc1)c1ccc(Br)s1`, the activity change, negative = inhibition is reported as -110% (active).
With `COc1ccccc1N(C)S(=O)(=O)c1ccc(Cl)c(C(=O)Nc2ccncc2)c1` the activity change, negative = inhibition was -67.6% (active).
For `CCN1CCN(C(=O)C2CCN(S(=O)(=O)c3cc(Cl)ccc3Cl)CC2)CC1`, the activity change, negative = inhibition was 10.9% (inactive).
In the case of `Cc1ccc(S(=O)(=O)c2nc(-c3ccco3)oc2SCC(=O)Nc2ccc(F)cc2)cc1`, the activity change, negative = inhibition is reported as 1.94% (inactive).
In the case of `O=S(=O)(c1cccc2nonc12)N1CCN(c2cccc(Cl)c2)CC1`, the activity change, negative = inhibition is reported as -25.7% (inactive).
With `COCCN(CC(=O)Nc1ccccc1C)S(=O)(=O)c1ccc(S(=O)(=O)N2CCCC2)cc1` the activity change, negative = inhibition was 26.9% (inactive).
In the case of `COc1ccc(-c2cc(=O)oc3cc(OC(C)C(=O)Nc4ccc(CN5CCOCC5)cc4)ccc23)cc1` (stereo not drawn), the activity change, negative = inhibition is reported as -70.7% (active).
With `Cc1cc(C)cc(NS(=O)(=O)c2cc3c(cc2C)NC(=O)CO3)c1` the activity change, negative = inhibition was -26.3% (inactive).
With `CN1CN(C)c2ccc([N+](=O)[O-])c3cccc1c23` the activity change, negative = inhibition was -90% (active).
With `CCN1CCN(Cc2nc3c(c(=O)n(C)c(=O)n3C)n2CC(=O)c2ccccc2)CC1` the activity change, negative = inhibition was -5.14% (inactive).
For `Cc1cc(-c2n[nH]c(=S)n2/N=C/C(Br)=C/c2ccccc2)n[nH]1`, the activity change, negative = inhibition was -95% (active).
With `CC(=O)Nc1ccc(NC(=O)C(C)OC(=O)c2ccccc2C(=O)c2ccc(Cl)c([N+](=O)[O-])c2)cc1` (stereo not drawn) the activity change, negative = inhibition was -83.7% (active).
In the case of `COc1cccc(/C=C/c2ccc3ccccc3n2)c1OC(C)=O`, the activity change, negative = inhibition is reported as -95.1% (active).
For `COc1ccc(CNc2nc(-c3ccccc3)nn2C(=O)c2ccccc2OC)cc1`, the activity change, negative = inhibition was -16.2% (inactive).
For `COc1ccc(CNC(=O)CSc2n[nH]c(-c3ccc(F)cc3)n2)cc1`, the activity change, negative = inhibition was 19.4% (inactive).
For `N#C/C(=C(\O)CCl)c1nnc2n1CCCCC2`, the activity change, negative = inhibition was -20.4% (inactive).
With `COc1cccc(N2CCN(S(=O)(=O)c3cc(Br)cc4c3N(C(=O)C3CC3)CC4)CC2)c1` the activity change, negative = inhibition was 7.82% (inactive).
For `CCc1cccc(NC(=O)COC(=O)C2CCN(c3ccc(C(F)(F)F)cn3)CC2)c1`, the activity change, negative = inhibition was -14.3% (inactive).
With `CCc1ccc(C2=CC(=O)CC(C)(C)C2=O)cc1` the activity change, negative = inhibition was -23% (inactive).
In the case of `Cc1ccc2nc(COc3ccccc3NC(=O)Nc3ccc(F)c(Cl)c3)cc(=O)n2c1`, the activity change, negative = inhibition is reported as 9.77% (inactive).
For `COC(=O)c1ccccc1NC(=O)Cn1c(=O)cc(C)c2c(C)nn(-c3cccc(Cl)c3C)c21`, the activity change, negative = inhibition was -6.78% (inactive).
With `CCCC(=O)n1nc(NCc2ccc(OC)cc2)nc1NCc1ccc(OC)cc1` the activity change, negative = inhibition was -26.6% (inactive).
With `Cn1cnc(C(F)(F)F)c1-c1ccc([N+](=O)[O-])cc1` the activity change, negative = inhibition was -9.95% (inactive).
With `COc1ccc(S(=O)(=O)N2CCC(C(=O)N3CCCC3)CC2)cc1C` the activity change, negative = inhibition was 1.95% (inactive).
With `COc1cccc(-c2nnc(SCC(=O)N3CCC(C)CC3)o2)c1` the activity change, negative = inhibition was -9.59% (inactive).
With `COc1ccc(N2CCN(C3=NS(=O)(=O)C(c4cccc(Br)c4)=C3C)CC2)cc1` the activity change, negative = inhibition was -29.4% (inactive).
With `CCOc1ccc(NC(=O)CCC(=O)N2CC(C)Oc3ccc(C)cc32)cc1` (stereo not drawn) the activity change, negative = inhibition was -10.3% (inactive).
For `Cc1ccccc1Nc1nn2c(=O)c3ccc(C(=O)NCCc4ccc(Cl)cc4)cc3nc2s1`, the activity change, negative = inhibition was -8.87% (inactive).
For `CCCCCC1CCC(c2nnc(SCC(C)=O)o2)CC1` (stereo not drawn), the activity change, negative = inhibition was -99.8% (active).
For `NC(=O)C1CCN(C(=O)COc2cccc3cccnc23)CC1`, the activity change, negative = inhibition was -88.1% (active).
For `CC(C)(C)[C@H]1C=C(C(=O)NCc2ccccc2)O[C@@H](OCc2ccc(CO)cc2)C1`, the activity change, negative = inhibition was -2.88% (inactive).
For `CC(C)(C)c1ccc(S(=O)(=O)Nc2ccc(O)c(Sc3nc4ccccc4s3)c2)cc1`, the activity change, negative = inhibition was -13.2% (inactive).
In the case of `CN(c1ccc2nc3ccccc3c(=O)n2n1)C1CCCCC1`, the activity change, negative = inhibition is reported as -90% (active).
In the case of `COc1ccc(N2CCN(S(=O)(=O)CCNC(=O)C34CC5CC(CC(C5)C3)C4)CC2)cc1`, the activity change, negative = inhibition is reported as -36.2% (inactive).
In the case of `Cc1ccc(Cn2c(CNC(=O)Cc3cccc(C)c3)nc3cccnc32)cc1`, the activity change, negative = inhibition is reported as -7.33% (inactive).
With `CN(C)S(=O)(=O)c1cc(C(=O)Nc2ccn(C)n2)c(Cl)cc1Cl` the activity change, negative = inhibition was 0% (active).
For `CCn1cc(C(=O)NCCc2ccccc2)c(=O)c2cc(S(=O)(=O)N3CCCCCC3)ccc21`, the activity change, negative = inhibition was -9.08% (inactive).
For `Cc1nc2nc(SCC(=O)N(Cc3ccccc3)C(C)C)nn2c(C)c1Cc1ccccc1Cl`, the activity change, negative = inhibition was -0.509% (inactive).
In the case of `COc1ccc(NC(=O)c2sc3nc(-c4cc5cccc(OC)c5oc4=O)[nH]c(=O)c3c2C)cc1`, the activity change, negative = inhibition is reported as -14.2% (inactive).
In the case of `O=C(NC1CCN(Cc2ccccc2)CC1)c1cc(Br)c(Br)[nH]1`, the activity change, negative = inhibition is reported as -22.7% (inactive).
In the case of `CN(c1ccccc1)c1nc(N)c([N+](=O)[O-])c(NCc2ccco2)n1`, the activity change, negative = inhibition is reported as -22.9% (inactive).
In the case of `COCCCn1c(C(=O)NC2CCCCC2)cc2c(=O)n3cccc(C)c3nc21`, the activity change, negative = inhibition is reported as 1.95% (inactive).
For `CCOC(=O)C1CN(S(=O)(=O)c2ccc(F)cc2)C1`, the activity change, negative = inhibition was 41% (inactive).
With `Cc1c(NC(=O)C(C)(C)C)cccc1-c1nc2ccccc2s1` the activity change, negative = inhibition was 39.5% (inactive).
With `COCCCNC(=O)c1ccc(NC(=O)c2nsc3ccccc23)cc1` the activity change, negative = inhibition was 114% (inactive).
In the case of `CC[C@]1(O)C[C@@H]2CN(CCc3c([nH]c4ccccc34)[C@@](C(=O)OC)(c3cc4c(cc3OC)N(C)[C@H]3[C@@](O)(C(=O)OC)[C@H](OC(C)=O)[C@]5(CC)C=CCN6CC[C@]43[C@@H]65)C2)C1`, the activity change, negative = inhibition is reported as -99.7% (active).
In the case of `COC(=O)Cn1cnc2scc(-c3ccc(C)c(C)c3)c2c1=O`, the activity change, negative = inhibition is reported as -22.1% (inactive).
With `O=C(NCCCN1CCN(c2ccc(F)cc2)CC1)Nc1ccc([N+](=O)[O-])cc1` the activity change, negative = inhibition was -37.5% (inactive).
With `O=C(Nc1cccc([N+](=O)[O-])c1)N1CCc2ccccc2C1` the activity change, negative = inhibition was -65.7% (active).
With `O=C(c1n[nH]c2c1CCC2)N1CCCC(Nc2cccc(F)c2)C1` (stereo not drawn) the activity change, negative = inhibition was 9.79% (inactive).
With `CC(C)CCNC(=O)CSc1nc2ccccc2nc1Cc1ccc(Cl)cc1` the activity change, negative = inhibition was -7.66% (inactive).
With `CC(C)c1ccc(O)c(CN2CCN(c3ccccc3)CC2)c1` the activity change, negative = inhibition was 12.7% (inactive).
With `CCOCCCNC(=O)c1ccc2nc(CCc3ccccc3)oc2c1` the activity change, negative = inhibition was 18.3% (inactive).
In the case of `COC(=O)CC(CC(=O)OC)n1cccc1`, the activity change, negative = inhibition is reported as 19.2% (inactive).
For `CCOCCCNC(=O)c1cn(CC)c2ccc(S(=O)(=O)N3CCc4ccccc4C3)cc2c1=O`, the activity change, negative = inhibition was 8.54% (inactive).
For `COc1ccc(C2NC(=O)N(C)C3=C2C(=O)N(c2ccc(C(=O)O)cc2)C3)cc1` (stereo not drawn), the activity change, negative = inhibition was 15.3% (inactive).
In the case of `Cc1ccc(CNC(=O)CCCNC(=O)c2ccc(Cl)cc2)n1C`, the activity change, negative = inhibition is reported as 43.4% (inactive).
For `O=C(Nc1nnc(-c2ccccc2F)s1)c1ccccc1F`, the activity change, negative = inhibition was 85% (inactive).
In the case of `CC(C)CN(CC(C)C)C(=O)CN1c2cccc3cccc(c23)S1(=O)=O`, the activity change, negative = inhibition is reported as 51.7% (inactive).
In the case of `O=C(COC(=O)C1(c2ccc(F)cc2)CCCC1)N1CCNC1=O`, the activity change, negative = inhibition is reported as -24.2% (inactive).
With `Cc1cccc(N(C)C(=O)CS(=O)(=O)c2cccc3nsnc23)c1` the activity change, negative = inhibition was -14.6% (inactive).
For `CCOc1ccc(NC(=O)c2c(NC(=O)Cc3ccccc3)sc3c2CCCCC3)cc1`, the activity change, negative = inhibition was -74.7% (active).
In the case of `Cc1cccc(N2CCN(C(=O)c3oc(=O)c4ccccc4c3-c3ccccc3)CC2)c1C`, the activity change, negative = inhibition is reported as 4.74% (inactive).
In the case of `CCOC(=O)[C@]12CCCC=C1N(CCC1=CCCCC1)C(=O)[C@H](CC(=O)NCCCCc1ccccc1)C2`, the activity change, negative = inhibition is reported as -18.4% (inactive).
In the case of `Cc1cccc(C(=O)OC(C)C(=O)NC2CCCc3ccccc32)c1O` (stereo not drawn), the activity change, negative = inhibition is reported as -10.7% (inactive).
With `COc1ccc(CNC(=O)CNC(=O)c2sc3ccccc3c2Cl)cc1OC` the activity change, negative = inhibition was -67.8% (active).
In the case of `Cc1ccc(Cl)cc1NC(=O)CSc1nccn1C`, the activity change, negative = inhibition is reported as -11.3% (inactive).
With `CNC(=S)N/N=C/c1ccc(N2CCOCC2)s1` the activity change, negative = inhibition was 26.5% (inactive).
With `O=C(NN1C(=O)C2CCCCC2C1=O)c1ccco1` (stereo not drawn) the activity change, negative = inhibition was 3.07% (inactive).
